Measurements: paper PMC5540273 (PLoS ONE, 2017)
Where “and” joins values, the source holds several entries; their conditions need not be identical. Equal values may be shown once. Read-outs that look alike come from different tables or passages of the source.

Columns and labels:
PFTK1 = test system: T1, PFTK1; conditions: concentration: 1 μM, replicates: in singlicate, n = 1
T1 construct: gene CDK14

PHKG1 = conditions: concentration: 1 μM, replicates: in singlicate, n = 1
PHKG2 = conditions: concentration: 1 μM, replicates: in singlicate, n = 1
PIK3C2B = conditions: concentration: 1 μM, replicates: in singlicate; n = 1
PIK3C2G = conditions: concentration: 1 μM, replicates: in singlicate, n = 1
PIK3CA = conditions: concentration: 1 μM, replicates: in singlicate, n = 1
PIK3CB = conditions: concentration: 1 μM, replicates: in singlicate, n = 1
PIK3CD = conditions: concentration: 1 μM, replicates: in singlicate, n = 1
PIK3CG = conditions: concentration: 1 μM, replicates: in singlicate, n = 1
PIK4CB = test system: T2, PIK4CB; conditions: concentration: 1 μM, replicates: in singlicate, n = 1
T2 construct: gene PI4KB
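Note: KINOMEscan kinase panel screen.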

Compound | %Inh (PFTK1) [%] | %Inh (PHKG1) [%] | %Inh (PHKG2) [%] | %Inh (PIK3C2B) [%] | %Inh (PIK3C2G) [%] | %Inh (PIK3CA) [%] | %Inh (PIK3CB) [%] | %Inh (PIK3CD) [%] | %Inh (PIK3CG) [%] | %Inh (PIK4CB) [%] | %Inh (PFTK1; 1 µM) | %Inh (PHKG2; 1 µM) | %Inh (PIK3C2G; 1 µM) | %Inh (PIK3CD; 1 µM) | %Inh (PIK4CB; 1 µM) | %Inh (PHKG1; 1 µM) | %Inh (PIK3CA; 1 µM) | %Inh (PIK3CB; 1 µM) | %Inh (PIK3CG; 1 µM)
Cc1nnc(-c2ccc(C)c(-c3ccc(C(=O)Nc4ccc(NS(C)(=O)=O)cc4)cc3)c2)o1 [GW702865] | 14 | 2 | 0 | 0 | 0 | 0 | 0 | 10 | 0 | 0 | – | – | – | – | – | – | – | – | –
CCc1nc(-c2cccc(C)c2)c(-c2ccnc(NCc3ccccc3)c2)s1 | 1 | 0 | 22 | 0 | 18 | 0 | 16 | 0 | 0 | 0 | – | – | – | – | – | – | – | – | –
O=C(NCCNc1ccnc(Nc2ccc(F)cc2)n1)Nc1ccccc1F [GSK1379880] | 13 | 0 | 0 | 0 | 62 | 0 | 0 | 21 | 0 | 13 | – | – | – | – | – | – | – | – | –
COc1ccc(COc2cc(-n3cnc4ccccc43)sc2C(N)=O)cc1 [GSK1024304] | 0 | 0 | 0 | 0 | 0 | 0 | 100 | 0 | 0 | 0 | – | – | – | – | – | – | – | – | –
COc1cc2c(cc1OCCN1CCN(C)CC1)ncc1c3ccc(C#N)cc3[nH]c21 | 18 | 98.2 | 99.8 | 0 | 25 | 0 | 0 | 0 | 0 | 0 | – | – | – | – | – | – | – | – | –
COc1cc2ncn(-c3cc(OCc4sccc4Cl)c(C(N)=O)s3)c2cc1OC [GSK448459] | 12 | 0 | 0 | 15 | 0 | 0 | 0 | 30 | 35 | 0 | – | – | – | – | – | – | – | – | –
O=C(Nc1cccc(-c2nn3ncccc3c2-c2ccnc(Nc3cccc(C(F)(F)F)c3)n2)c1)c1c(F)cccc1F [GSK299495] | 11 | 0 | 0 | 0 | 0 | 0 | 0 | 25 | 0 | 0 | – | – | – | – | – | – | – | – | –
NS(=O)(=O)c1cccc(-c2ccc3nccc(-c4cccc(S(N)(=O)=O)c4)c3c2)c1 [GW867253] | 0 | 0 | 5 | 58 | 52 | 38 | 24 | 39 | 88 | 99.1 | – | – | – | – | – | – | – | – | –
c1ccc(-c2cc(-c3c[nH]nc3-c3ccccn3)ccn2)cc1 [GW576604] | 39 | 0 | 0 | 0 | 0 | 0 | 0 | 0 | 0 | 0 | – | – | – | – | – | – | – | – | –
COc1cc2c(cc1OC[C@@H](O)CO)ncc1c3ccc(C#N)cc3[nH]c21 | 0 | 95.5 | 99.2 | 0 | 0 | 18 | 0 | 2 | 9 | 0 | – | – | – | – | – | – | – | – | –
CC(C)(CN)c1nc(-c2ccc(Cl)c(O)c2)c(-c2ccncc2)[nH]1.O=C(O)C(F)(F)F [SB-477794] | – | 0 | – | 0 | – | 0 | 0 | – | 0 | – | 6% and 3% | 12% and 0% | 0% and 5% | 20% and 5% | 25% and 0% | – | – | – | –
COc1ccc(CNC(=O)NC2CCN(c3ccnc(Nc4ccc(OC)cc4)n3)C2)cc1 (stereo not shown) [GSK1379727] | 9 | 0 | 0 | 0 | 0 | 0 | 0 | 26 | 0 | 2 | – | – | – | – | – | – | – | – | –
O=C(NCCNc1ccnc(Nc2ccc(F)cc2)n1)c1cc2ccccc2s1 [GSK1379874] | 0 | 0 | 0 | 0 | 0 | 0 | 0 | 0 | 0 | 0 | – | – | – | – | – | – | – | – | –
O=c1cc(N2CCOCC2)nc2n(Cc3cccc(F)c3)ccn12 [GSK2297430] | 12 | 0 | 0 | 0 | 0 | 0 | 99 | 6 | 0 | 0 | – | – | – | – | – | – | – | – | –
COc1cc(Nc2nccc(N3CCC(NC(=O)c4cccc(NC(C)=O)c4)C3)n2)cc(OC)c1OC (stereo not shown) [GSK1379754] | 18 | 7 | 3 | 100 | 0 | 99.9 | 0 | 0 | 99.9 | 0 | – | – | – | – | – | – | – | – | –
CCc1ccnc(/C=C/c2n[nH]c3cc(Sc4ccccc4C(=O)NC)ccc23)c1 | 8 | 17 | 6 | 0 | 0 | 0 | 0 | 10 | 0 | 0 | – | – | – | – | – | – | – | – | –
Cl.Nc1ncnc2occ(-c3ccc(NC(=O)Nc4cc(C(F)(F)F)ccc4F)cc3)c12 [SB-707548] | 79 | 0 | 8 | 0 | 23 | 0 | 8 | 27 | 6 | 0 | – | – | – | – | – | – | – | – | –
O=C(NOCC1CC1)c1ccc(F)c(F)c1Nc1ccc(I)cc1Cl | 0 | 0 | 0 | 0 | 0 | 15 | 0 | 0 | 0 | 100 | – | – | – | – | – | – | – | – | –
O=C(NCCCN1CCOCC1)c1cccc(Nc2nccc(Nc3ccc(Oc4ccccc4)cc3)n2)c1 [GW663929] | 43 | 0 | 14 | 6 | 0 | 12 | 18 | 7 | 11 | 21 | – | – | – | – | – | – | – | – | –
CCCCCc1nc2c(N)ncnc2n1CCCCC [SKF-97255] | 2 | 9 | 0 | 0 | 0 | 14 | 0 | 0 | 15 | 1 | – | – | – | – | – | – | – | – | –

Compound | %Inh (PFTK1) [%] | %Inh (PHKG1) [%] | %Inh (PHKG2) [%] | %Inh (PIK3C2B) [%] | %Inh (PIK3C2G) [%] | %Inh (PIK3CA) [%] | %Inh (PIK3CB) [%] | %Inh (PIK3CD) [%] | %Inh (PIK3CG) [%] | %Inh (PIK4CB) [%] | %Inh (PFTK1; 1 µM) | %Inh (PHKG2; 1 µM) | %Inh (PIK3C2G; 1 µM) | %Inh (PIK3CD; 1 µM) | %Inh (PIK4CB; 1 µM) | %Inh (PHKG1; 1 µM) | %Inh (PIK3CA; 1 µM) | %Inh (PIK3CB; 1 µM) | %Inh (PIK3CG; 1 µM)
Cc1cccc(-c2nc(-c3ccc(S(C)(=O)=O)cc3)sc2-c2ccncc2)c1 | 0 | 0 | 0 | 0 | 49 | 20 | 1 | 25 | 10 | 0 | – | – | – | – | – | – | – | – | –
CN1c2ccc(CNc3ccc(F)cc3)cc2-c2c(cnn2C)S1(=O)=O | 0 | 0 | 0 | 19 | 41 | 0 | 0 | 0 | 0 | 0 | – | – | – | – | – | – | – | – | –
Cc1nnc(-c2ccc3ncc(-c4ccc(S(C)=O)cc4)n3c2)o1 (stereo not shown) | 0 | 20 | 0 | 13 | 28 | 3 | 64 | 0 | 3 | 0 | – | – | – | – | – | – | – | – | –
[2H]C([2H])(c1cccc(C(F)(F)F)c1C)n1ccn2c(=O)nc(N3CCOCC3)cc12 [GSK2336394] | 12 | 0 | 0 | 0 | 0 | 0 | 97.5 | 38 | 0 | 0 | – | – | – | – | – | – | – | – | –
O=C(c1ccc(-c2cc(-c3c[nH]nc3-c3ccccn3)ccn2)cc1)N1CCOCC1 [GW812171] | 20 | 1 | 0 | 0 | 0 | 29 | 0 | 0 | 0 | 8 | – | – | – | – | – | – | – | – | –
Fc1ccc(-c2ncn(CCCN3CCOCC3)c2-c2ccccn2)cc1 [SB-211742] | 0 | 50 | 0 | 0 | 0 | 0 | 0 | 0 | 0 | 0 | – | – | – | – | – | – | – | – | –
c1ccc(-c2n[nH]cc2-c2ccnc3ccccc23)nc1 [GW271431] | 25 | 0 | 0 | 0 | 0 | 0 | 0 | 5 | 0 | 0 | – | – | – | – | – | – | – | – | –
NCCNS(=O)(=O)c1ccc(-c2ccnc3[nH]ccc23)cc1 [GSK977617] | – | – | – | 0 | – | – | – | 0 | – | – | 16% and 27% | 75% and 60% | 32% and 12% | – | 64% and 26% | 45% and 25% | 0% and 3% | 43% and 15% | 80% and 68%
COc1ccc(Nc2nccc(N3CCC(NC(=O)Nc4cc(C)ccc4C)C3)n2)cc1 (stereo not shown) [GSK1379741] | 2 | 0 | 0 | 0 | 0 | 0 | 0 | 0 | 0 | 23 | – | – | – | – | – | – | – | – | –
Cc1ccc(C(=O)NCC(N)=O)cc1-n1c(C)cc(OCc2ccc(F)cc2F)c(Br)c1=O | 26 | 9 | 1 | 0 | 51 | 0 | 0 | 30 | 0 | 0 | – | – | – | – | – | – | – | – | –
NS(=O)(=O)c1cccc(-c2ccc3ncc(N4CCOCC4)nc3c2)c1 [GSK1535721] | 24 | 0 | 41 | 0 | 14 | 13 | 12 | 34 | 29 | 81 | – | – | – | – | – | – | – | – | –
O=c1cc(N2CCOCC2)nc2n(Cc3cccc4ccccc34)ccn12 [GSK2333389] | 0 | 2 | 0 | 0 | 0 | 0 | 99.7 | 89 | 3 | 6 | – | – | – | – | – | – | – | – | –
Cc1cccc(Cn2ccn3c(=O)cc(N4CCOCC4)nc23)c1 [GSK2297542] | 15 | 1 | 8 | 4 | 0 | 12 | 100 | 52 | 10 | 0 | – | – | – | – | – | – | – | – | –
Cl.Cl.Cl.Fc1ccc(-c2ncn(C3CCNCC3)c2-c2ccnc(Nc3ccccc3)n2)cc1 [SB-238039] | – | – | 0 | 0 | 0 | – | – | 0 | – | – | 16% and 0% | – | – | – | 7% and 34% | 4% and 0% | 6% and 0% | 0% and 13% | 0% and 26%
O=C(Nc1n[nH]c2cc(-c3cccc(F)c3)ccc12)C1CC1 [SB-735464] | 3 | 0 | 0 | 19 | 20 | 0 | 4 | 14 | 16 | 18 | – | – | – | – | – | – | – | – | –
CN1c2ccc(NCc3ccc(F)cc3)cc2-c2c(cnn2C)S1(=O)=O | 0 | 0 | 0 | 0 | 0 | 0 | 0 | 0 | 0 | 0 | – | – | – | – | – | – | – | – | –
COCCNC(=O)c1ccc(-c2cc(C(=O)NC3CC3)cc(F)c2C)cc1 [GW868318] | 18 | 6 | 0 | 0 | 38 | 28 | 49 | 42 | 29 | 40 | – | – | – | – | – | – | – | – | –
Nc1nccc(-c2c(-c3ccc(F)cc3)ncn2C2CCN(CC(F)(F)F)CC2)n1 [SB-236560] | 0 | 0 | 0 | 5 | 53 | 0 | 18 | 0 | 66 | 46 | – | – | – | – | – | – | – | – | –
Cn1cc(-c2ccc3c(c2)CCN3C(=O)Cc2ccccc2Cl)c2c(N)ncnc21 [GSK2608885] | 8 | 1 | 0 | 0 | 0 | 0 | 11 | 30 | 3 | 8 | – | – | – | – | – | – | – | – | –
CC(=O)Nc1ccc(COc2ccc(Nc3ccnc4cc(-c5ccccn5)ccc34)cc2)cc1.Cl [GW440148] | 25 | 0 | 0 | 0 | 0 | 2 | 100 | 7 | 14 | 16 | – | – | – | – | – | – | – | – | –
